Assay results published in PubChem BioAssay (EPA / NIEHS).
Results filed as inconclusive are left out. Calls of active or inactive are those of the source. The calls were made as follows: active = hit-call score of the fitted dose curve at least 0.9, where 1 is the maximum; inconclusive = response in the unintended direction; inactive = score below 0.9.

Biological target: human CYP4F12, CYP4F12 (gene 66002) (UniProt Q9HCS2)
Assay: NVS_ADME_hCYP4F12: NovaScreen (NVS) CYP450-related Enzyme Activity (ADME) Assay for human CYP4F12 (AID 2283111)
Summary of the method: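 Recombinant enzyme with a fluorescent substrate, signal read at 0.5 h post-dose; activity loss analysed relative to acetonitrile. Compounds first run in duplicate at 10 uM, with follow-up concentration-response testing of actives.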

Chain of human CYP4F12, CYP4F12 (gene 66002) (Q9HCS2 whole entry, looked up): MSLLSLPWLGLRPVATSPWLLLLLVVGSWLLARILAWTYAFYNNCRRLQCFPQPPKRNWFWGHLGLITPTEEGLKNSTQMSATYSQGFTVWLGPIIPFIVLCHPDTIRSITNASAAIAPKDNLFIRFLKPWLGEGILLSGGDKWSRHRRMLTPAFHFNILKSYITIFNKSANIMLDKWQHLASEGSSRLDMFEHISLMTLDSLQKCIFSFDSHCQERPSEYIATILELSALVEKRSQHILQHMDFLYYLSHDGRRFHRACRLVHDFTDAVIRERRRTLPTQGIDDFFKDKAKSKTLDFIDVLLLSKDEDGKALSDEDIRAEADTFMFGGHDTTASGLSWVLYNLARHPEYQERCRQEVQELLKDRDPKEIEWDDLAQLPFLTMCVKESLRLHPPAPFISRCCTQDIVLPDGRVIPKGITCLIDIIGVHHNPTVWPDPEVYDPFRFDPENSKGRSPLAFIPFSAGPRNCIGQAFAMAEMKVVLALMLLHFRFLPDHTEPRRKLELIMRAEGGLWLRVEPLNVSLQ

Structure (SMILES) | AC50 | outcome
ClC1C(Cl)C(Cl)C(Cl)C(Cl)C1Cl (configuration not stated) | 17.3 µM (active) | –
O=C(O)C(F)(F)C(F)(F)C(F)(F)C(F)(F)C(F)(F)C(F)(F)C(F)(F)F | – | inactive
